# This is one part of a sample in which hits are shown more often than they occur.
# RMI-FANCM inh = blocks RMI1/RMI2 complex binding to FANCM MM2 peptide. Fluorescence polarization, RMI core complex with F-MM2 peptide; active compounds read low. FP signal (polarization) at 33 µM. hit rate 0.58% among 70,000. AID 1159607; in the data active = FP signal below about 40
# * hit, by the source's call; ! = a repeat was not active.
SMILES,RMI-FANCM inh
COc1ccc(CCC(=O)N2CCN(Cc3nc(-c4ccco4)cs3)CC2)cc1,64
O=C(O)c1cc(O)ccc1O,62
Cc1cccc(Nc2ccccc2C(=O)O)c1C,25*!
Cc1cccn2cc(-c3cccc(NC(=O)c4ccc(N5C(=O)C6CCCCC6C5=O)cc4)c3)nc12 (stereo not given),83
CC(=O)N1CCc2c(sc(NC(=O)CSc3ccc(Cl)cc3)c2C(N)=O)C1,-4*
Nc1ccc(Oc2cccnc2)nc1,-6*
Cc1nc(-n2nc(-c3ccco3)cc2NC(=O)c2cc3ccccc3o2)[nH]c(=O)c1C,23*
CN(C)/C=C/C=C/C=C1C(c2ccccc2)=C(c2ccccc2)C(c2ccccc2)=C1c1ccccc1,58
Cc1ccc(S(=O)(=O)N=c2sc3cccc(C)c3n2C)cc1,55
COc1cn(CC(=O)Nc2ccc(OC(F)(F)F)cc2)c(CO)cc1=O,54
Cc1ccc(S(=O)(=O)CCC(=O)Nc2sc3c(c2C(N)=O)CCC(C)C3)cc1 (stereo not given),83
N#C/C(=C\c1ccc([N+](=O)[O-])cc1)c1nc2ccccc2[nH]1,57
CCOC(=O)c1c(C)n(S(=O)(=O)c2ccc(CC)cc2)c2ccc(NS(=O)(=O)c3ccc(CC)cc3)cc12,55
CC1CCN(C2=NC(=O)/C(=C\c3ccccc3)S2)CC1,58
O=C(NCC1COC2(CCCC2)O1)C1CCCCC1 (stereo not given),51
C#CCn1c(=NC(=O)CCC)sc2c(C)cc(C)cc21,63
Cc1cc(Sc2nnc(N=CN(C)C)s2)c2ccccc2n1,56
Cc1nc2ccc(NC(=O)c3ccc4ccccc4n3)cc2c(=O)n1-c1ccccc1,76
O=C(CSc1ncnc2ccccc12)N1CCCCCC1,65
COc1ccc(C2=NN(C(=O)CCC(=O)O)C(c3cc4cc(OC)ccc4nc3Cl)C2)cc1 (stereo not given),49
CCOC(=O)c1ccc(Nc2nn3c(=O)c4ccc(F)cc4nc3s2)cc1,70
COc1ccc2[nH]c(C(=O)NC3CCN(Cc4ccccc4)CC3)cc2c1,56
COc1ccc(NC(=O)CC2SC(=N)NC2=O)c([N+](=O)[O-])c1 (stereo not given),64
CCOC(=O)c1c(NC(C)=O)sc(C)c1C,56
COCCn1c(SCC(=O)c2ccc(OC)c(OC)c2)nc2cc(C(=O)NC(C)C)ccc2c1=O,61
SMILES,RMI-FANCM inh
C=CCn1c(=NC(=O)c2ccc(S(=O)(=O)N3CCCCC3)cc2)sc2cccc(OC)c21,68
CNc1nn(CC(=O)Nc2ccc(C)cc2)c(N)c1-c1nc(-c2ccccc2C)no1,69
O=C1c2cccc(O)c2C(=O)c2c(O)cccc21,27*
CC12CCC(C(=O)N3CCC(C(=O)O)CC3)(CC1=O)C2(C)C (stereo not given),58
CCn1cccc(-c2nnc(SCC(=O)NCc3ccc4c(c3)OCO4)n2C)c1=O,62
CCOC(=O)c1c(NC(=O)c2ccno2)sc2c1CCCC2,58
O=C(NCCCN1CCOC(c2ccccc2)C1)C(=O)NCc1ccc(Cl)cc1 (stereo not given),73
Cc1cc(NS(=O)(=O)c2ccc(NC(=O)c3oc4cc(C)c(C)cc4c3C)cc2)nc(C)n1,17*
CCOC(=O)N1CCc2c(sc(NC(=O)CCS(=O)(=O)c3ccccc3)c2C(N)=O)C1,69
O=[N+]([O-])c1ccccc1-c1ccc(-c2nnc(-c3ccco3)o2)o1,25*
CCOC(=O)CNC(c1ccccc1)c1cc(Br)ccc1NC(=O)c1ccccc1 (stereo not given),62
O=C(CSc1nccc(-c2cccs2)n1)N1CCOCC1,60
N=C(N)c1ccc(N)cc1,55
C=CCN(CC=C)S(=O)(=O)c1ccc(C(=O)Nc2nc3c(C)cccc3s2)cc1,79
CC(C)CCC[C@@H](C)[C@H]1CC=C2C3=CCC4C[C@@H](OC(=O)c5ccccc5)CC[C@]4(C)[C@H]3CC[C@@]21C (stereo not given in full),58
CC(C)CNC(=O)Cc1csc(Nc2ccc(OC(F)(F)F)cc2)n1,63
Cc1ccc(-n2nnnc2SCC(=O)c2ccc(-c3ccccc3)cc2)cc1C,63
O=C(NCc1cccs1)C(=O)NCC(c1cccc2ccccc12)N1CCCC1 (stereo not given),52
COc1ccc(NC(=O)CS(=O)(=O)c2ccc(Cl)s2)cc1Cl,64
CCN1CCN(c2nc3ccccc3nc2C(C#N)S(=O)(=O)c2cccs2)CC1 (stereo not given),69
O=C1c2cccc3c([N+](=O)[O-])ccc(c23)C(=O)N1Cc1cccnc1,-13
Cc1ccsc1C1C2=C(CCCC2=O)Nc2c1c(=O)n(C)c(=O)n2C (stereo not given),55
Cc1c(O)ccc2c(CN3CCC4(CC3)OCCO4)cc(=O)oc12,25*
CCCN1CCC2(CC1)NC(=O)N(CC(=O)Nc1cc(C)on1)C2=O,57
C(=N/Nc1nc2ccccc2s1)/c1ccco1,61
SMILES,RMI-FANCM inh
S=c1[nH]cc2ccccn12,18*
COCCCN1COc2ccc3cc(-c4cc(OC)ccc4OC)c(=O)oc3c2C1,35*
COc1ccc(-c2ccc(N3CCN(S(=O)(=O)c4ccc(F)c(C)c4)CC3)nn2)cc1,87
CN1CCN(C(CNC(=O)C(=O)NC2CCCCC2)c2ccc(N(C)C)cc2)CC1 (stereo not given),64
CCN1CCC[C@H]1CNC(=O)c1c(OC)ccc(Br)c1OC,59
Cn1c2c(c(=O)n(C)c1=O)C(c1cccc(F)c1)C1=C(CC(C)(C)CC1=O)N2 (stereo not given),-8*
O=C(Cc1csc(SCc2ccc(Br)cc2)n1)NCc1ccccn1,27*
Cc1ccc(S(=O)(=O)N=C2C=CC(=O)C(Cl)=C2)c(C)c1,-12*
Nc1nc2ncc(=O)[nH]c2c(=O)[nH]1,26*
CCOC(=O)c1ccc2c(c1)sc(=NC(=O)C(C)(C)C)n2C,63
O=C(CSc1cn(CCNC(=O)c2cccs2)c2ccccc12)NCc1ccc(F)cc1,61
O=c1c2sc3ccccc3c2[nH]c(=S)n1CC1CCCO1 (stereo not given),57
N#Cc1c(Cl)cccc1N1CCC(C#N)CC1,52
O=C(NCCN1CCN(S(=O)(=O)c2ccccc2)CC1)c1cccc(F)c1,65
N=C(N)c1ccc(OCCCCCOc2ccc(C(=N)N)cc2)cc1,-2*!
CCC1CCCCN1S(=O)(=O)c1ccc(C(=O)Nc2nc(-c3cc4cccc(OC)c4o3)cs2)cc1 (stereo not given),19*
O=C(O)/C(=C/c1ccc2c(c1)OCO2)NC(=O)c1ccccc1,52
CC(=O)C1C(=O)c2cccc([N+](=O)[O-])c2C1=O (stereo not given),53
C=CCn1c(SCC(=O)c2ccc(Cl)c(Cl)c2)nc2sc3c(c2c1=O)CCC3,192
O=C(c1cccs1)N1CCN(Cc2nc(-c3ccc(F)cc3)cs2)CC1,61
COc1cccc(N2C(=O)CCC2=O)c1,63
Oc1c(C(c2ccccc2)N2CCC(Cc3ccccc3)CC2)sc2nc(-c3ccco3)nn12 (stereo not given),60
OCc1ccccc1O[C@@H]1O[C@H](CO)[C@@H](O)[C@H](O)[C@H]1O,59
CCOC(=O)c1cc(C#N)c(Sc2ccccc2)nc1C(F)(F)F,53
O=C(/C=C\c1ccc2c(c1)OCO2)Nc1nnc(SCC(=O)c2ccccc2)s1,78
N#Cc1c(N)sc2c1CCC2,50
O=C(Nc1nc2c(s1)Cc1ccccc1-2)c1ccc2ncsc2c1,74
Cc1ccc(C)c(S(=O)(=O)N=C2C=C(Br)C(=O)c3ccccc32)c1,-1*

# Assay outcomes (PubChem)
